PubChem BioAssay (Tox21)
Values joined by “and” are separate entries in the source; they are usually repeats but may differ in a detail not shown here. Equal entries are not always repeated. Inconclusive results are not listed. A call without a number means that no potency is given here. More than one record can exist for a structure, and the calls need not agree. Active and inactive are the calls of the source. Calls come from the whole dose curve. Residues, ends and D or L forms follow the SMILES beside them.

assay: qHTS assay to identify small molecule antagonists of the sonic hedgehog signaling (Shh) pathway (AID 1259369); conditions: NIH/3T3 Gli1-Luc reporter, Shh antagonist, luminescence 24 h; series mostly up to 92.4 µM; note: nearly all actives have a fitted effect of over 45% in size
Description: U.S. Tox21 Program National Center for Advancing Translational Sciences [NCATS] NIH Chemical Genomics Center [NCGC] U.S. Environmental Protection Agency [EPA] National Institutes of Environmental Health Sciences [NIEHS] National Toxicology Program [NTP] U.S. Food and Drug Administration [FDA] Tox21 Assay Overview: The sonic hedgehog (Shh) pathway is essential for normal embryonic development. Dysregulation of the Shh pathway can cause severe developmental defects in organs. Therefore chemicals that interfere with the pathway are potential developmental toxicants. A cell line designated 3T3Gli1-Luc (DMB/OARSA/CFSAN/FDA, Laurel, MD), a NIH/3T3 derived clone containing stably integrated Gli1-Luc reporter is used to detect chemical interference of the Shh pathway, by changes in the expression of the firefly Luc gene under the control of the Gli1 transcriptional response element. This cell line was used to screen Tox21 libraries for identifying and prioritizing the potential developmental toxicants that interfere Shh pathway. Conditioned medium-stimulated mode was used to screen for chemicals inhibiting Shh signaling.
Tox21 Assay Protocol Summary: 3T3 Gli1-Luc cells were dispensed at 2,000 per well in 5uL of culture medium into white solid bottom 1536-well plates (Greiner Bio-One, Monroe, NC) using a Multidrop Combi (Thermo Scientific, Waltham, MA) dispenser. The assay plates were incubated at 37 C and 5% CO2 for 4hr, and then 23nL of compounds dissolved in DMSO and positive control were transferred using a Pintool station (Wako, San Diego, CA). The compound transfer was followed by the addition of 1ul conditioned medium or assay buffer using two separate tips of Flying Reagent Dispenser (FRD, Aurora Discovery, San Diego, CA). The assay plates were incubated at 37C and 5% CO2 for 24hr. For luciferase read, 4uL of Amplite Luciferase reporter gene assay reagent (AAT Bioquest, Inc. Sunnyvale, CA) was added to each well of the assay plates using FRD and incubated at room temperature for 30min. The luminescence signal was measured using a ViewLux plate reader (Perkin Elmer, Shelton, CT).
Potency is the fitted concentration of half-maximal effect.

Row | SMILES | Potency
1 | O=C(O)/C=C\C(=O)O | inactive
2 | CC(C)[C@@H]1CC[C@@H](C)C[C@H]1O | inactive and 31.6 µM (active)
3 | O=C(O)c1cc(N=Nc2ccc(S(=O)(=O)Nc3ccccn3)cc2)ccc1O | inactive
4 | CC(=O)Nc1nnc(S(N)(=O)=O)s1 | inactive
5 | O=C(O)CCC(=O)O | inactive
6 | Cc1ccc(O)cc1 | inactive
7 | NC(N)=NC(=O)c1nc(Cl)c(N)nc1N | inactive
8 | CCCN(CCC)S(=O)(=O)c1ccc(C(=O)O)cc1 | inactive
9 | OC(Cn1cncn1)(Cn1cncn1)c1ccc(F)cc1F | inactive
10 | Cc1cc(=O)[nH]c(=S)[nH]1 | inactive
11 | CC(=O)OCC(COC(C)=O)OC(C)=O | inactive
12 | CNC[C@H](O)c1cccc(O)c1 | inactive
13 | NC(N)=O | 7.28 µM (active) and inactive and 68.6 µM (active)
14 | NC(=O)c1cnccn1 | inactive
15 | COc1c2occc2cc2ccc(=O)oc12 | 24.3 µM (active) and inactive
16 | O=c1cc[nH]c(=S)[nH]1 | inactive
17 | NC(=O)c1ccccc1O | inactive
18 | CCCCC1C(=O)N(c2ccccc2)N(c2ccccc2)C1=O | inactive
19 | Cc1ccccc1C(OCCN(C)C)c1ccccc1 (stereo not given) | 27.3 µM (active)
20 | CC(O)CN(CCN(CC(C)O)CC(C)O)CC(C)O (stereo not given) | inactive

Row | SMILES | Potency
21 | O=C(O)CS | inactive and 30.9 µM (active)
22 | OCCc1ccccc1 | inactive
23 | O=C(O)C(=O)O | inactive and 1.22 µM (active)
24 | O=c1ccc2ccccc2o1 | inactive
25 | O=C(O)CCCCC(=O)O | inactive
26 | Nc1ccc(O)c(C(=O)O)c1 | inactive
27 | COc1ccc2[nH]cc(CCNC(C)=O)c2c1 | inactive
28 | CCC1(c2ccccc2)C(=O)NCNC1=O | inactive
29 | O=C(C1CCCCC1)N1CC(=O)N2CCc3ccccc3C2C1 (stereo not given) | inactive
30 | O=S(=O)(O)NC1CCCCC1 | inactive
31 | CC(O)C(=O)O (stereo not given) | inactive
32 | COC(=O)[C@H](Cc1ccccc1)NC(=O)[C@@H](N)CC(=O)O (H-Asp-Phe-OMe) | inactive
33 | O=C1NC(=O)c2ccccc21 | inactive
34 | CCCCCCCCCCCCCCCC(=O)O | inactive
35 | O=C(O)CCCCCCCC(=O)O | inactive
36 | O=C(O)c1[nH]n(-c2ccc(S(=O)(=O)O)cc2)c(=O)c1N=Nc1ccc(S(=O)(=O)O)cc1 | inactive and 57.1 µM (active)
37 | CCCC(CCC)C(=O)O | inactive
38 | Nc1ccc(C(=O)O)cc1 | inactive
39 | C/C=C/c1ccc(OC)cc1 | inactive
40 | c1ccc2[nH]ccc2c1 | 6.01 µM (active) and inactive
